Data as given in PubChem BioAssay (EPA / NIEHS).
Inconclusive results are not listed. Active and inactive are the calls of the source. How the source made its calls, unless noted: active means hit-call score of the fitted dose curve at least 0.9, where 1 is the maximum; inactive means score below 0.9.

Experiments:
[1] = CCTE_Shafer_MEA_acute_firing_rate_mean: CCTE's Neural Acute Assay for Mean Firing Rate, Shafer Lab (AID 2284009);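 further: analyzed for loss of signal so actives lower firing rate relative to DMSO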
In short: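 Primary rat cortical neurons on 16-electrode MEA wells were exposed on DIV 13 or 15 to compound (0.03-40 uM). Spike counts per recording time, averaged over electrodes, were compared between 40-min baseline and 40-min post-exposure recordings as percent change.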

[2] = CCTE_Shafer_MEA_acute_burst_number: CCTE's Neural Acute Assay for Single-Electrode Bursts, Shafer Lab (AID 2284013)
In short: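 Primary rat cortical neurons on 16-electrode MEA wells, DIV 13 or 15, exposed to compound (0.03-40 uM; ≥3 wells); 40-min recordings at 37 C before and after treatment. Burst count expressed as percent change from baseline, DMSO as negative control.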

[3] = CCTE_Shafer_MEA_acute_burst_duration_mean: CCTE's Neural Acute Assay for Mean Burst Duration, Shafer Lab (AID 2284014);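 further: hits are decreases in mean burst duration relative to DMSO controls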
In short: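 Mean burst duration was compared between a 40 min baseline and a 40 min recording in the presence of compound (0.03-40 uM, 37 C), giving percent change per well. Cultures were rat cortical neurons at DIV 13 or 15; wells needed ≥10 active electrodes.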

[4] = CCTE_Shafer_MEA_acute_per_burst_spike_number_mean: CCTE's Neural Acute Assay for Average Number of Spikes Per Burst, Shafer Lab (AID 2284015);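 further: hits are decreases in mean spikes per burst versus baseline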
In short: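 Primary rat cortical neurons on 48-well MEA plates, treated on DIV 13 or 15 at 0.03-40 uM. Spontaneous activity recorded 40 min before and 40 min after compound at 37 C; percent change in mean spikes per single-electrode burst per well, fitted in the loss direction versus DMSO.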

[5] = CCTE_Shafer_MEA_acute_interburst_interval_mean: CCTE's Neural Acute Assay for Mean Interburst Interval, Shafer Lab (AID 2284016);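 further: percent change of mean interburst interval versus each well's own pre-dose baseline; curves fitted for decrease in interburst interval relative to DMSO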
In short: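 Primary rat cortical neurons on 16-electrode MEA wells were recorded 40 min at baseline on DIV 13 or 15, then 40 min after compound (0.03-40 uM), at 37 C. Value is percent change in mean interburst interval per well, DMSO as negative control.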

[6] = CCTE_Shafer_MEA_acute_burst_percentage_mean: CCTE's Neural Acute Assay for Percentage of Spikes in a Burst, Shafer Lab (AID 2284017)
In short: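 Primary rat cortical neurons on 16-electrode MEA wells; 40 min baseline recorded at DIV 13 or 15, then 40 min after compound (0.03-40 uM) at 37 C. Well-mean fraction of spikes in single-electrode bursts; percent change from baseline, DMSO as negative control.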

[7] = CCTE_Shafer_MEA_acute_burst_percentage_std: CCTE's Neural Acute Assay for Standard Deviation of Burst Percentage, Shafer Lab (AID 2284018);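 further: fitted in the negative direction so actives lower burst percentage SD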
In short: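 Value is percent change from baseline in the across-electrode SD of spikes-in-bursts percentage, wells with >/= 10 active electrodes. Acute 40-min exposure to 0.03-40 uM on DIV 13 or 15 rat cortical cultures, recorded at 37 C after 40-min baseline.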

[8] = CCTE_Shafer_MEA_acute_per_network_burst_spike_number_mean: CCTE's Neural Acute Assay for Average Number of Spikes in a Network Burst, Shafer Lab (AID 2284019)
In short: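 Percent change from baseline in mean spikes per network burst, spikes detected at 8x rms noise. Each compound at 0.03-40 uM in at least three wells of rat cortical cultures, recorded 40 min before and 40 min during exposure.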

[9] = CCTE_Shafer_MEA_acute_per_network_burst_spike_number_std: CCTE's Neural Acute Assay for Standard Deviation of Number of Spikes in a Network Burst, Shafer Lab (AID 2284020);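 further: fitted for decrease in spike-number SD versus DMSO so actives lower it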
In short: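 Endpoint: percent change from 40 min baseline in standard deviation of spikes per network burst, after 40 min compound exposure (0.03-40 uM, 37 C). Cortical rat neurons on MEA at DIV 13 or 15; spikes detected at 8x rms noise, 300-5000 Hz band-pass.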

[10] = CCTE_Shafer_MEA_acute_per_network_burst_electrodes_number_mean: CCTE's Neural Acute Assay for Mean Number of Electrodes in a Network Burst, Shafer Lab (AID 2284021);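 further: curves fitted for decreases only so hits reduce electrodes per burst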
In short: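 Rat primary cortical neurons on 48-well MEAs, DIV 13 or 15, were treated at 0.03-40 uM. Spikes were detected at 8x rms noise and recorded at 37 C. The mean electrodes per network burst in a 40 min exposure recording was expressed as percent change from a 40 min baseline.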

[11] = CCTE_Shafer_MEA_acute_network_burst_percentage: CCTE's Neural Acute Assay for Percentage of Network Bursts, Shafer Lab (AID 2284022);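 further: curves fitted for loss so actives lower network burst percentage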
In short: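 Rat primary cortical neuron networks on 48-well MEA plates, DIV 13 or 15, treated acutely with compound (0.03-40 uM, at least three wells). Percent of spikes within network bursts compared between 40-min recordings before and during exposure at 37 C, expressed as percent change.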

[12] = CCTE_Shafer_MEA_acute_cross_correlation_area: CCTE's Neural Acute Assay for Area of Cross Correlation, Shafer Lab (AID 2284024);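 further: curves fitted for loss of cross-correlation area so actives lower synchrony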
In short: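 Rat primary cortical neurons on 48-well MEA, DIV 13 or 15; compounds 0.03-40 uM. Baseline and post-exposure 40 min recordings at 37 C; percent change in area under pooled inter-electrode cross-correlation near zero lag, relative to DMSO.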

[13] = CCTE_Shafer_MEA_acute_cross_correlation_HWHM: CCTE's Neural Acute Assay for Cross Correlation at Half Width at Half Maximum, Shafer Lab (AID 2284026);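 further: spontaneous network firing of rat primary cortical neurons on multiwell microelectrode arrays; percent change per well from pre-dose baseline in spike cross-correlogram half width; hits are a decrease in cross-correlogram half width relative to DMSO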
In short: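 Rat primary cortical neurons on 48-well MEA plates; 40-min baseline and 40-min post-exposure recordings at 37 C on DIV 13 or 15, compounds 0.03-40 uM. Spikes detected at 8x rms noise; percent change in cross-correlogram HWHM per well vs baseline.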

[14] = CCTE_Shafer_MEA_acute_synchrony_index: CCTE's Neural Acute Assay for Synchrony, Shafer Lab (AID 2284027);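 further: network synchrony index of spontaneous spiking in primary rat cortical neurons on MEAs; fitted for loss of signal so actives lower synchrony relative to DMSO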
In short: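 Acute exposure of rat primary cortical neurons (DIV 13 or 15) at 0.03-40 uM. Synchrony index, 40 min before vs after, as % change relative to DMSO control.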

[15] = CCTE_Shafer_MEA_dev_firing_rate_mean: CCTE's Neural Network Formation Assay for Mean Firing Rate, Shafer Lab (AID 2284031);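 further: AUC of well mean spike rate recorded on DIV 5 7 9 and 12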
In short: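 Extracellular spike frequency, AUC over DIV 5–12 recordings, in rat cortical neuron MEA cultures dosed from plating; loss direction vs DMSO.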

[16] = CCTE_Shafer_MEA_dev_active_electrodes_number: CCTE's Neural Network Formation Assay for Number of Active Electrodes, Shafer Lab (AID 2284040; active means hit-call score of the fitted dose curve at least 0.9, where 1 is the maximum)
In short: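 Developing rat cortical networks on MEAs, exposed DIV 0–12. Value is the AUC of active-electrode counts (≥5 spikes/min) from days 5, 7, 9, 12, relative to DMSO.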

[17] = CCTE_Shafer_MEA_dev_burst_rate: CCTE's Neural Network Formation Assay for Burst Rate, Shafer Lab (AID 2284042)
In short: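 Rat primary cortical cultures on PEI/laminin MEA; compound from plating, re-dosed at DIV 5, 9 media change. Single-electrode bursts/recording length, well mean of active electrodes; AUC over DIV 5–12 recordings; loss-of-signal vs DMSO.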

[18] = CCTE_Shafer_MEA_dev_bursting_electrodes_number: CCTE's Neural Network Formation Assay for Number of Bursting Electrodes, Shafer Lab (AID 2284043; active means hit-call score of the fitted dose curve at least 0.9, where 1 is the maximum)
In short: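 Number of electrodes reaching ≥1 burst every 2 min was recorded at DIV 5, 7, 9 and 12 and collapsed as trapezoidal area under the curve. Cultures were rat cortical neurons on MEA plates, dosed continuously from plating with medium and treatment refreshed on DIV 5 and 9.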

[19] = CCTE_Shafer_MEA_dev_burst_duration_mean: CCTE's Neural Network Formation Assay for Mean Burst Duration, Shafer Lab (AID 2284045)
In short: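 Mean single-electrode burst duration (first to last spike), averaged over bursting electrodes per well, then integrated as area-under-curve across recordings at days 5, 7, 9 and 12. Rat cortical cultures on MEAs, compound present from plating, refreshed at feeds.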

[20] = CCTE_Shafer_MEA_dev_inter_network_spike_interval_mean: CCTE's Neural Network Formation Assay for Mean Inter-network Spike Interval, Shafer Lab (AID 2284047)
In short: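 Primary rat cortical neurons on PEI-coated 48-well MEAs (16 electrodes/well) were exposed from plating day 0 to DIV 12, with dosing renewed at DIV 5 and 9. Recordings at DIV 5, 7, 9, 12 were collapsed by trapezoidal AUC, loss-of-signal fit vs DMSO.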

Measured: outcome

O=C(O)CNCP(=O)(O)O
inactive: all assays above
